This note sets out measurements from the supplement of paper PMC12808144.

Unmarked numbers belong to inactive results.

The test system of one assay is Mel-DCC-11. Description: cell viability relative to DMSO control (fraction of DMSO control); higher = less cytotoxic, active = 0.5 or less. The note with it: 1 µM; 120 h. An outline of the steps: (§1)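 A library of 315 approved anti-cancer drugs (TargetMol) was acoustically pre-spotted into 384-well plates and tested at 1 µM in duplicate for 120 h. Cells were added in 40 µl per well: NHEM-hTERT immortalized melanocytes at 2500/well, and patient-derived Mel-DCC-11 and its resistant subline Mel-DCC-11-R at 1500/well. The subline was tested both alone and with 8 µM of its selecting drug. Viability was read by ATPlite 1step luminescence, normalised to DMSO controls and averaged over duplicates.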

The subject of another assay is NHEM-hTERT. Described as above. To be noted: 1 µM; 120 h. The procedure, abridged:
as §1

The subject of the next assay is Mel-DCC-11-R. As to the kind of experiment: cell viability relative to DMSO control (fraction of DMSO control); higher = less cytotoxic, active = 0.8 or less. The note with it: 1 µM, 120 h. The procedure, abridged: as §1

`CO[C@H]1C(=O)[C@]2(C)[C@@H](OC)C[C@H]3OC[C@@]3(OC(C)=O)[C@H]2[C@H](OC(=O)c2ccccc2)[C@]2(O)C[C@H](OC(=O)[C@H](O)[C@@H](NC(=O)OC(C)(C)C)c3ccccc3)C(C)=C1C2(C)C` [Cabazitaxel]: the cell viability in the assay on Mel-DCC-11 was 0.81; in the assay on NHEM-hTERT it was 0.692; in the assay with Mel-DCC-11-R (vemurafenib co-treatment 0 µM), 1.04; with Mel-DCC-11-R (vemurafenib co-treatment 8 µM), 0.565 (active).

Consider `COc1ccc([C@@H]2CC(=O)c3c(O)cc(O)cc3O2)cc1O` [Hesperetin], for which the cell viability with Mel-DCC-11 is 1.01; in the assay on NHEM-hTERT, 0.971; in the assay with Mel-DCC-11-R (vemurafenib co-treatment 0 µM), 0.891; with Mel-DCC-11-R (vemurafenib co-treatment 8 µM), 1.05.

Take `CC(=O)c1c(C)c2cnc(Nc3ccc(N4CCNCC4)cn3)nc2n(C2CCCC2)c1=O.Cl` [Palbociclib hydrochloride]: the cell viability with Mel-DCC-11 is 0.591; in the assay with NHEM-hTERT, 1.05; in the assay on Mel-DCC-11-R (vemurafenib co-treatment 0 µM) it was 1.46; in the assay on Mel-DCC-11-R (vemurafenib co-treatment 8 µM), 1.08.

Take `Nc1ccccc1NC(=O)c1ccc(CNc2nccc(-c3cccnc3)n2)cc1` [Mocetinostat]: the cell viability with Mel-DCC-11 is 0.976; in the assay on NHEM-hTERT, 0.55; in the assay with Mel-DCC-11-R (vemurafenib co-treatment 0 µM) it was 0.558 (active); in the assay with Mel-DCC-11-R (vemurafenib co-treatment 8 µM) it was 0.545 (active).

Regarding `Cc1ccc(NC(=O)c2ccc(CN3CCN(C)CC3)cc2)cc1Nc1nccc(-c2cccnc2)n1` [Imatinib], the cell viability in the assay on Mel-DCC-11 is 1.15; in the assay with NHEM-hTERT, 1.24; with Mel-DCC-11-R (vemurafenib co-treatment 0 µM) it was 0.978; in the assay with Mel-DCC-11-R (vemurafenib co-treatment 8 µM) it was 1.1.

In the case of `CC(COc1ccccc1)N(CCCl)Cc1ccccc1.Cl` (configuration not stated) [Phenoxybenzamine hydrochloride], the cell viability in the assay on Mel-DCC-11 was 1.18; in the assay on NHEM-hTERT it was 1.13; with Mel-DCC-11-R (vemurafenib co-treatment 0 µM) it was 1; in the assay on Mel-DCC-11-R (vemurafenib co-treatment 8 µM) it was 1.15.

`O=c1[nH]c(=O)n([C@H]2C[C@H](O)[C@@H](CO)O2)cc1C(F)(F)F` [Trifluridine]: the cell viability in the assay with Mel-DCC-11 was 1.7; with NHEM-hTERT, 1.12; with Mel-DCC-11-R (vemurafenib co-treatment 0 µM) it was 1.24; in the assay with Mel-DCC-11-R (vemurafenib co-treatment 8 µM), 1.06.

Take `CN(C)CCCN1c2ccccc2Sc2ccc(Cl)cc21.Cl` [Chlorpromazine hydrochloride]: the cell viability was 1.33 in the assay with Mel-DCC-11, 1.06 in the assay on NHEM-hTERT, 1.06 with Mel-DCC-11-R (vemurafenib co-treatment 0 µM) and 1.11 in the assay with Mel-DCC-11-R (vemurafenib co-treatment 8 µM).

As to `CC(C)CN(C[C@@H](O)[C@H](Cc1ccccc1)NC(=O)O[C@H]1CCOC1)S(=O)(=O)c1ccc(N)cc1` [Amprenavir], the cell viability is 0.769 with Mel-DCC-11, 0.952 in the assay on NHEM-hTERT, 0.854 in the assay with Mel-DCC-11-R (vemurafenib co-treatment 0 µM) and 0.833 with Mel-DCC-11-R (vemurafenib co-treatment 8 µM).

In the case of `CC/C(=C(\c1ccccc1)c1ccc(OCCN(C)C)cc1)c1ccccc1.O=C(O)CC(O)(CC(=O)O)C(=O)O` [Tamoxifen Z-isomer citrate], the cell viability in the assay with Mel-DCC-11 was 1.26; in the assay on NHEM-hTERT, 0.977; with Mel-DCC-11-R (vemurafenib co-treatment 0 µM), 0.873; in the assay with Mel-DCC-11-R (vemurafenib co-treatment 8 µM), 1.16.

Turning to `CS(=O)(=O)CCNCc1ccc(-c2ccc3ncnc(Nc4ccc(OCc5cccc(F)c5)c(Cl)c4)c3c2)o1.Cc1ccc(S(=O)(=O)O)cc1.Cc1ccc(S(=O)(=O)O)cc1.O` [Lapatinib ditosylate monohydrate], the cell viability was 1.13 with Mel-DCC-11, 1.05 in the assay on NHEM-hTERT, 1.14 in the assay on Mel-DCC-11-R (vemurafenib co-treatment 0 µM) and 0.823 with Mel-DCC-11-R (vemurafenib co-treatment 8 µM).

In the case of `Nc1nc(=O)c2c(CCc3ccc(C(=O)N[C@@H](CCC(=O)[O-])C(=O)[O-])cc3)c[nH]c2[nH]1.[Na+].[Na+]` [Pemetrexed Disodium Hydrate], the cell viability with Mel-DCC-11 is 1.02; in the assay with NHEM-hTERT, 0.995; in the assay with Mel-DCC-11-R (vemurafenib co-treatment 0 µM) it was 1.11; in the assay on Mel-DCC-11-R (vemurafenib co-treatment 8 µM) it was 1.13.

`O=C1CCC(N2C(=O)c3ccccc3C2=O)C(=O)N1` (configuration not stated) [Thalidomide]: the cell viability in the assay with Mel-DCC-11 is 1.2; with NHEM-hTERT, 1.1; with Mel-DCC-11-R (vemurafenib co-treatment 0 µM) it was 0.897; in the assay with Mel-DCC-11-R (vemurafenib co-treatment 8 µM) it was 0.589 (active).

In the case of `CCN(c1cc(-c2ccc(CN3CCOCC3)cc2)cc(C(=O)NCc2c(C)cc(C)[nH]c2=O)c1C)C1CCOCC1`, the cell viability in the assay with Mel-DCC-11 was 1.12; in the assay with NHEM-hTERT, 0.964; with Mel-DCC-11-R (vemurafenib co-treatment 0 µM), 0.831; in the assay on Mel-DCC-11-R (vemurafenib co-treatment 8 µM), 0.967.

As for `CCN(CC)CCNC(=O)c1c(C)[nH]c(/C=C2\C(=O)Nc3ccc(F)cc32)c1C` [Sunitinib], the cell viability is 0.532 in the assay on Mel-DCC-11, 0.591 with NHEM-hTERT, 1.16 in the assay on Mel-DCC-11-R (vemurafenib co-treatment 0 µM) and 0.564 (active) in the assay on Mel-DCC-11-R (vemurafenib co-treatment 8 µM).

In the case of `CN(C)C(=O)c1cc2cnc(Nc3ccc(N4CCNCC4)cn3)nc2n1C1CCCC1` [Ribociclib], the cell viability with Mel-DCC-11 is 0.584; in the assay with NHEM-hTERT, 0.989; in the assay on Mel-DCC-11-R (vemurafenib co-treatment 0 µM), 1.25; in the assay with Mel-DCC-11-R (vemurafenib co-treatment 8 µM) it was 1.21.

Take `CCCCCCCCCCCC1=C(O)C(=O)C=C(O)C1=O` [Embelin]: the cell viability with Mel-DCC-11 is 1.24; in the assay with NHEM-hTERT, 1.01; in the assay with Mel-DCC-11-R (vemurafenib co-treatment 0 µM) it was 1.07; with Mel-DCC-11-R (vemurafenib co-treatment 8 µM), 1.15.

On to `Nc1nc(F)nc2c1ncn2[C@@H]1O[C@H](CO)[C@@H](O)[C@@H]1O` [Fludarabine], for which the cell viability is 1.15 in the assay with Mel-DCC-11, 0.934 with NHEM-hTERT, 1.2 in the assay with Mel-DCC-11-R (vemurafenib co-treatment 0 µM) and 0.977 in the assay with Mel-DCC-11-R (vemurafenib co-treatment 8 µM).
